PubChem BioAssay AID1508600 (Functional Genomics Laboratory (NCATS/FGL), 2020)
Among all 53,000 sequences or so, about 3,700 (7%) were called active. The sample as a whole holds a higher share of actives than the screen did. A number with no mark means an inactive call.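 Rule for the calls: active = gene knockdowns whose robust z-score for IL-1 alpha signal is at least 2 or at most -2, so actives lie on both sides; inactive = the rest.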

assay: Components of the Cytosolic LPS Sensing Pathway: Gene Identification via Genome-wide siRNA Screen; settings: RAW264.7 macrophages, IL-1a HTRF, actives lie on both sides, screened at 100 nM (by protocol), cells primed 5 h with Pam3CSK4 first;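 note: robust z of the log signal after scaling to non-targeting control siRNA wells of the plate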
Summary of the method: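 RAW264.7; siRNA 100 nM final, RNAiMAX, 48h 37 degrees C; Pam3CSK4 5 h; LipidA + TransIT-TKO 24 h; IL-1a HTRF; CellTiter-Glo viability; robust z vs negative-control median.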

Sequence	z-score
GCUUUGGACAAUAAGAAGUTT against Cdkl1	-0.838
CCCUUUGUGUGGAUUAUAUTT against Sp9	2.91 (active)
GGAAGGAAUUGGUUACCUATT against Cep72	-0.2
GGAGACAGAGAAGAUUUGUTT against Mia2	-0.21
GGACCUGCCCAAAUCUGAUTT against Fbxo40	0.307
GGAAAUCGAUAGUUUCUUCTT against Olfr1302	-0.0687
GCCAAUCUCUGCUAGAUACTT against Slc46a1	0.447
CCAAGCGAAUGCUGGACAUTT against Cox4i1	3.44 (active)
GCGAUUUCACACCAUCACATT against Rab10	-1.03
CCUGCAUGCCUAUGUGCGUTT against Ace	2.89 (active)
GGAUGCAUGAGAAAUGUUATT against Tbc1d14	-0.0572
GGACCACAACACAAAUCUGTT against Fasl	1.49
CCAAAACGGAAUCCUAAUATT against Nyap2	-1.34
GGAUCUAAGGAAGUUUCUGTT against Gfpt2	0.594
GUUGUCCAUAUCAUGUUUGTT against Olfr569	1.28
GGGCAAGUAUGGGCAGUUCTT against Ppp1ca	0.0965
GGGCAAGACUUAAUUUUGGTT against Dppa1	-0.36
GGAGAGCAGUGAUAACCAGTT against Cracd	2.06 (active)
GGAGGUUACCUUCUACAGCTT against Cxcr2	0.694
CCAACUUCGAUGCUGAGAGTT against Anxa2	-1.8
GGGUUUCGCUAGAACCAUUTT against Plekhg5	-0.541
GGCAUGUUGAUGGGAAUUUTT against Srp9	0.536

Sequence	z-score
GGUAACUGUGGACUUAUCUTT against Olfr665	-2.17 (active)
GGGCCAUCUCUCAAUUAUGTT against Gga2	1.93
GGAGAUCCAGGCAAUUUUUTT against Pink1	0.779
GCCUGAAAUCAACUCCACCTT against F2	2.21 (active)
CGCAAUGCUGGAUUAUUUATT against Ceacam2	0.628
GGAAGUAGAGCUUCAAAUGTT against Cdkl2	2.8 (active)
GUCCUUCUCAUCAUGGGACTT against Sec61g	-0.248
GGGUGGGAGACGAAGAUAATT against Usp17lf	-0.12
GGCAGAGUGCUGACUUCAUTT against Coq8a	3.86 (active)
CAAUGACAGCAGAUGACGUTT against Crabp2	0.0834
GCUCUGCCUUCAGAUGACGTT against Olfr173	-0.26
GACAAAACUCAUUGUUCUUTT against Taf11	1.16
GCCACGGCCAGUAAAACAUTT against Cdcp1	0.335
GGAACGUGAAUCUACAGCATT against Tex43	-2.73 (active)
GGAGGUCCAUGUCCUGCUUTT against Mesp2	0.336
GGAAAGAGGAAGAUAAAGUTT against 2310002L09Rik	-1.17
GGCCAAGUGAUAGAGUUCATT against Crygd	1.22
CCACCAAGGAGACAUAGAUTT against Nans	2.85 (active)
GCCCAUUAAUGCGUAUUUUTT against Mettl2	1.22
GGCCAAGAAAAACUACUAUTT against Kcnk5	-0.706
GGAAGAAACAUGUAUCAUGTT against Tff1	0.556
GCAUGAAUUGUGGAAGAGATT against Csnk1a1	2.71 (active)

Sequence	z-score
GCCACUCCUAUGAGUGUUATT against Cdk18	0.236
CCUGUUUUCCGACUUGUUGTT against Il4ra	0.809
GGAAGGAGAGACCAUUGAGTT against Nudt1	-1.48
GGUAACUUCCCAGGAGGGATT against Bcl9	0.549
GGUGUUUAUCGACAGGUACTT against Myo15	0.126
GGUGACAGAGAUUUUCGAATT against Tbc1d22a	0.931
GCUAUAAUGCUGGAGUCAATT against P3h2	0.27
GGACACUUUCCAAUGGUGATT against Npsr1	1.25
GGUUUCUGGAAGAAACUGGTT against Polr1a	-0.927
GGUUAUCCUCAUUGAUCCGTT against Rpl15	0.0822
CCCUAGGGUGAUGAAGCAUTT against Ckmt2	-0.984
GGACCUAAGGGAUCUAUUGTT against Col5a3	0.000962
GCAGUUCCCAUAGUUUUCUTT against Il1r2	6.07 (active)
GCUAGGUGAUCAGAGAACUTT against Nsl1	0.222
GGACAUUUUUCAUUUGUGATT against Zfhx4	1.28
GUUCCCUACAAGUUCUUCCTT against Phox2a	1.54
GGAAAGAAACAGAAGCACATT against Il21	-0.511
GGCUUUCUUCAGUUUUGUCTT against Slc33a1	-1.37
UACCCGAAUGCAGACAGGATT against Raet1a	0.667
GGAAAGGAAAAUCAACUUCTT against Usp14	0.0989
GGAAGCUGAUGGCUAUGACTT against Arc	-0.943
CCAUCUUGGAGAUCCUGAUTT against Kat5	-2.46 (active)

Sequence	z-score
GGUGGAGACACUGAAGGUUTT against Akap1	0.314
GGAAAUCUGAGUGUGCACUTT against Pcdhgb1	1.45
GCAUAAGCUACUGCUGACATT against Pcdha6	-0.782
GGACCACAGAAGUUCUCAUTT against Pira2	-2.88 (active)
CCUACCAGUUCCUAUUUAGTT against Alas2	0.452
GGAACUGGCCAAUUACUACTT against Rdm1	-1.29
GGAACUGUGUGACUACUUUTT against Necab2	0.18
CCAUCUCAUCCCACGACACTT against Mrgprx1	-0.334
CGCUACGUCCAGUAUCACCTT against Tmem192	-0.471
GGAUCCUGCUCAAAAAAGUTT against Arxes1	-0.431
GGUUUCAAACUCUUGUAAUTT against Pgrmc1	-0.139
CCAGAGAGAUACCUGAUCUTT against Tas2r113	-0.993
CGACACACCUAGCUAAACCTT against Dgkeos	-1.98
GGAGGUAGGAGCCAUAAGATT against Pter	-0.58
GGGUCACACUUCAUGGCUUTT against Pofut1	-2.07 (active)
GGUGAGGUAGGUUACUCAGTT against Reps1	-2.16 (active)
CGAACUGGUAGAAGUUAUUTT against Csgalnact2	2.07 (active)
GCAUCUGCAUUUUUUGCUATT against Prox1	1.29
GCUGACUCCAUCCUAACAGTT against Cideb	-2.6 (active)
CGAGCCAUACCUUCAACUGTT against Ncoa2	-0.815
GCAGGCCAGAGUAGUCAUGTT against Them6	0.579
GGUUCUGAACCAGCUGGAGTT against Chd3	2.72 (active)

Sequence	z-score
GGGCAUUCAGCAGUUACAGTT against Lrriq4	0.521
GGUAAUUUAAUGACACAUGTT against A130079P16Rik	2.35 (active)
GGUAAAAUCACUUCAGAUCTT against Phb	2.23 (active)
GCACUGAUGUAAGGUAACCTT against Prdm4	2.48 (active)
CCAGCUUCCUCGUAAGUGATT against Hsf4	-1.71
GGUCAUGGGACAGCAAAUGTT against Tmco6	-1.67
CCUCAUUUCCAAACUCAAATT against Fbxw13	-0.491
UCUCCUUCAUUCCAUGUAUTT against Olfr441	-2.18 (active)
GGAACAAACCAAGUUCACATT against Kcnip2	-0.66
GCUUUUCAUAUCUCUUGCATT against Olfr1385	0.408
GCUAAAGAAAAGUGGAGACTT against Pbdc1	0.165
GGUGAAUAAAGACCGAGGUTT against Anks6	-1.58
GCGACCUUAGACAUUUGCATT against Prkrip1	-0.652
GGAUGUACAUUCUACCUAUTT against Bap1	-0.239
GCUCACAUGUUUUAGGUGATT against Poc5	0.756
GGUUUUCAGUACAUCCUGGTT against Cryba4	0.183
GGCUCUAGAAGCGAGAAUCTT against Six6	-0.234
GAUUUCAAGAUCCAGACUCTT against Riiad1	-0.435
GCGGUUAUCUGCAUAUAGATT against Ahctf1	-2.47 (active)
